# Test results as given in ChEMBL document CHEMBL1961873, “Compounds: GSK PKIS; Assays: Nanosyn kinase panel” (2012).
# Legend:
# [1] = target: T1, Aurora kinase A (Homo sapiens) (UniProt O14965); details: at 1 µM;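 also: values are mean percent inhibition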
# T1 sequence (whole entry): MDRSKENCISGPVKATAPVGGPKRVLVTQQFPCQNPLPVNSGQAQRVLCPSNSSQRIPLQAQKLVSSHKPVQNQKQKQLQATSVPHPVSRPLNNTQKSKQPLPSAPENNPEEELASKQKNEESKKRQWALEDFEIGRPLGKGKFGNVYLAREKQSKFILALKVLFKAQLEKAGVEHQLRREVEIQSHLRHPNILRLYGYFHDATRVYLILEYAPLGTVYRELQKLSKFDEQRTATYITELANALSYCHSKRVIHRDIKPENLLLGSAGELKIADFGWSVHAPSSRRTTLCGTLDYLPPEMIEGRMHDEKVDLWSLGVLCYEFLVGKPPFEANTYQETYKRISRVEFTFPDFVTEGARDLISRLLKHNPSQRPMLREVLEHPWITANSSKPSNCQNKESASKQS
# [2] = target: Aurora kinase B (Homo sapiens) (UniProt Q96GD4); details: at 0.1 µM
# Chain of Aurora kinase B (Homo sapiens) (Q96GD4 whole entry): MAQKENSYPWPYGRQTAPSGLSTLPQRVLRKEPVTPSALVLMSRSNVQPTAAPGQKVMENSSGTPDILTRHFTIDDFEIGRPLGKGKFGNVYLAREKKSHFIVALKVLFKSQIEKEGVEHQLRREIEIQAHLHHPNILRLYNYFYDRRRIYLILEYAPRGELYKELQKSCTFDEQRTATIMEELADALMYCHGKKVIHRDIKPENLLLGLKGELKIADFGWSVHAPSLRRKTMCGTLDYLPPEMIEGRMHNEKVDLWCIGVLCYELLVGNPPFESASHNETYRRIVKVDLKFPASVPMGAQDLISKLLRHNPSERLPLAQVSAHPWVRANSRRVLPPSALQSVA
# [3] = target: Aurora kinase B (Homo sapiens) (UniProt Q96GD4); details: at 1 µM
# [4] = target: T2, Aurora kinase C (Homo sapiens) (UniProt Q9UQB9); details: at 0.1 µM
# T2 sequence (whole entry): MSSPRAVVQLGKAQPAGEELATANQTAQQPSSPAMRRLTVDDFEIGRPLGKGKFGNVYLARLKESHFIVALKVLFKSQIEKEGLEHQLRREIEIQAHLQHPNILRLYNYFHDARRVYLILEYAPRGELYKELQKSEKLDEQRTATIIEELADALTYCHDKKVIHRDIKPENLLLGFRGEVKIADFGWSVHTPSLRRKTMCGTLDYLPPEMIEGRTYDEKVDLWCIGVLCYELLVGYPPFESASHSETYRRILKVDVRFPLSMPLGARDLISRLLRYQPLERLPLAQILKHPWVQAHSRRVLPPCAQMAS
# [5] = target: T2, Aurora kinase C (Homo sapiens); details: at 1 µM
# [6] = target: Serine/threonine-protein kinase 10 (Homo sapiens) (UniProt O94804); details: at 0.1 µM
# Chain of Serine/threonine-protein kinase 10 (Homo sapiens) (O94804 whole entry, looked up): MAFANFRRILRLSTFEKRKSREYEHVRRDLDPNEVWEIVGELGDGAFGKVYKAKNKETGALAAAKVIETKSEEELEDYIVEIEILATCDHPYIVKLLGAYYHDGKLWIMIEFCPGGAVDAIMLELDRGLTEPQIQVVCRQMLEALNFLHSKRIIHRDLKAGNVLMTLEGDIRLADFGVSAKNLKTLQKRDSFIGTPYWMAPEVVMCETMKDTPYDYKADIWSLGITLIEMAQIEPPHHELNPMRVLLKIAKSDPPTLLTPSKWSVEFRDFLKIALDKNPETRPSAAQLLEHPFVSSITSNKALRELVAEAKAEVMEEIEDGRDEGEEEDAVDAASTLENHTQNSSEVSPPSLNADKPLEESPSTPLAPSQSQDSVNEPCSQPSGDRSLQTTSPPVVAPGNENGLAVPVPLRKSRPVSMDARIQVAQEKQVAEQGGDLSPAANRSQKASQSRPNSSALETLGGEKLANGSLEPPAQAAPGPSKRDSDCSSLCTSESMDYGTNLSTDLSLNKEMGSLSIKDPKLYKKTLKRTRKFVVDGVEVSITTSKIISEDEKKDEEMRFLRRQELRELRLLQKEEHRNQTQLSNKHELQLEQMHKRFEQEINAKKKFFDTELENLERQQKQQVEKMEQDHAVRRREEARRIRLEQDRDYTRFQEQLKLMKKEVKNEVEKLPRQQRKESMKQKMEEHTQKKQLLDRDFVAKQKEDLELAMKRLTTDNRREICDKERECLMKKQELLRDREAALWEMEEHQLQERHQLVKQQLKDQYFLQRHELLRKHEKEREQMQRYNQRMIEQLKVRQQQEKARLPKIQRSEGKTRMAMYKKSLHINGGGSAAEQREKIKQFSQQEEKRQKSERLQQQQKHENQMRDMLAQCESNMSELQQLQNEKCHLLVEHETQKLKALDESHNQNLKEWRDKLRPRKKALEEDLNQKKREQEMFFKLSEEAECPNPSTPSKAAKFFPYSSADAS
# [7] = target: Serine/threonine-protein kinase 10 (Homo sapiens) (UniProt O94804); details: at 1 µM
# [8] = target: T3, Mitogen-activated protein kinase kinase kinase kinase 2 (Homo sapiens) (UniProt Q12851); details: at 0.1 µM
# T3 sequence (whole entry): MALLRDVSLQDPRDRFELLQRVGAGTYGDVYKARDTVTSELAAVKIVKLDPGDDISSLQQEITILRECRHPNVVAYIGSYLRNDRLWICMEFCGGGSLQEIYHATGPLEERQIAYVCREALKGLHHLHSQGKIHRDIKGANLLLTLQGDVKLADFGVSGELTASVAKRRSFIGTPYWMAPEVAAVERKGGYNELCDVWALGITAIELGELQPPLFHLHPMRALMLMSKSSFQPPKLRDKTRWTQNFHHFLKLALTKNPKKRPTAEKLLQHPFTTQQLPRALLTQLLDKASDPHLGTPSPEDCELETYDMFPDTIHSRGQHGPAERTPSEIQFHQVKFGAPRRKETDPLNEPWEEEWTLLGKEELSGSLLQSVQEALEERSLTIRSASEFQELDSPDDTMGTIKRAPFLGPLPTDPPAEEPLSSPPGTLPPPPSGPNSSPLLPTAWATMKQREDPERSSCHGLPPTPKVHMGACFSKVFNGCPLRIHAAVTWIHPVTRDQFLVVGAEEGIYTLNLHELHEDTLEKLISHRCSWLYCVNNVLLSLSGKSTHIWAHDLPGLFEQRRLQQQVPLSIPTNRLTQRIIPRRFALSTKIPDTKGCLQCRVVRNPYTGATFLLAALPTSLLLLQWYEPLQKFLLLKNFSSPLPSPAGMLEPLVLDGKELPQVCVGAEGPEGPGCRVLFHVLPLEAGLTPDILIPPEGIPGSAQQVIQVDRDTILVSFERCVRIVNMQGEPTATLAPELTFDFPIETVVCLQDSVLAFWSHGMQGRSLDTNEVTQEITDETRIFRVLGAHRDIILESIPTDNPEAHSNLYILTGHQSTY
# [9] = target: T3, Mitogen-activated protein kinase kinase kinase kinase 2 (Homo sapiens); details: at 1 µM
# [10] = target: Mitogen-activated protein kinase kinase kinase kinase 4 (Homo sapiens) (UniProt O95819); details: at 0.1 µM
# Chain of Mitogen-activated protein kinase kinase kinase kinase 4 (Homo sapiens) (O95819 2-1239 limits assumed): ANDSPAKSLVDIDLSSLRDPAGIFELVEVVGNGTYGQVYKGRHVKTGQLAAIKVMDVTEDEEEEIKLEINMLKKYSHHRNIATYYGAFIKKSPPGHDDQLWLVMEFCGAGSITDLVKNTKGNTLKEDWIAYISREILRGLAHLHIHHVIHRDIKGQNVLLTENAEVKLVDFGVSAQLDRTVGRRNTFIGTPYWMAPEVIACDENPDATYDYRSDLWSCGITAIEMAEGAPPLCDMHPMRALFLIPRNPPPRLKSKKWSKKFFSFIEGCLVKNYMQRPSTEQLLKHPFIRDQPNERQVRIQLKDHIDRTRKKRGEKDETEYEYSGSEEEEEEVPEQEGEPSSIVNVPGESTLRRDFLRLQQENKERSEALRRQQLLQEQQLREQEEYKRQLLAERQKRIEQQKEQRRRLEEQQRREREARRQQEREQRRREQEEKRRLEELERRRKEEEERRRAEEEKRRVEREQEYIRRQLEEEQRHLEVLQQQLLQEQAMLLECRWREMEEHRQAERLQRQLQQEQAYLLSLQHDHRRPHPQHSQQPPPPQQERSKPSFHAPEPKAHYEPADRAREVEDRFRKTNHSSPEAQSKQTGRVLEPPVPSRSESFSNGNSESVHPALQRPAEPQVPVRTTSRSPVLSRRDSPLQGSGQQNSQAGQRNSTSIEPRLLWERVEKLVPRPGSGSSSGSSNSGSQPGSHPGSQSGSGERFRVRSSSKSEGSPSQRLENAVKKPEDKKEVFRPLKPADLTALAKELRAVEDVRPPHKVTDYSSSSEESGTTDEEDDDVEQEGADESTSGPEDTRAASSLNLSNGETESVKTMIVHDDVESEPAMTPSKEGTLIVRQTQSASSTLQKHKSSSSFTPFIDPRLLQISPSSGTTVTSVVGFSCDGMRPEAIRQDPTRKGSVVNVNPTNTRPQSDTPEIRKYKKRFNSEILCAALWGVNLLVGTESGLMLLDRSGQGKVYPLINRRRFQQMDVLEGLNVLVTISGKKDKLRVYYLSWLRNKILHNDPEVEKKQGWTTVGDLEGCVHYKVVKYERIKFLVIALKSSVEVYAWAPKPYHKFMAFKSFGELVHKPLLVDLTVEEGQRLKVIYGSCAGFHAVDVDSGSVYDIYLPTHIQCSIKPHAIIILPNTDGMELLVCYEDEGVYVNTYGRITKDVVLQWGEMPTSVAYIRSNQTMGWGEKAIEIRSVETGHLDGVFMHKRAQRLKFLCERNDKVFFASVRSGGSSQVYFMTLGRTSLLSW
# [11] = target: Mitogen-activated protein kinase kinase kinase kinase 4 (Homo sapiens) (UniProt O95819); details: at 1 µM
# [12] = target: Dual specificity mitogen-activated protein kinase kinase 1 (Homo sapiens) (UniProt Q02750); details: at 0.1 µM
# Chain of Dual specificity mitogen-activated protein kinase kinase 1 (Homo sapiens) (Q02750 whole entry): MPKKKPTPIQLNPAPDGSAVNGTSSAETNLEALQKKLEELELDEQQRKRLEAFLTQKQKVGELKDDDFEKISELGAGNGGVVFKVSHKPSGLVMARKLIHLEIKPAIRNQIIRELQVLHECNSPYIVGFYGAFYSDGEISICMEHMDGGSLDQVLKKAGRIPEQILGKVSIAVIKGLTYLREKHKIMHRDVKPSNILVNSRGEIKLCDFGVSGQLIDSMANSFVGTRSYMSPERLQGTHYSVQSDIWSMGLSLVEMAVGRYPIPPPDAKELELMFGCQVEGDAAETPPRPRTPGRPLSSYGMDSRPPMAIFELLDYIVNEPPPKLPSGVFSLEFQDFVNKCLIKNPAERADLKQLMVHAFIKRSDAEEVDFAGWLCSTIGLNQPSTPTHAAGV
# [13] = target: Dual specificity mitogen-activated protein kinase kinase 1 (Homo sapiens) (UniProt Q02750); details: at 1 µM
# [14] = target: Misshapen-like kinase 1 (Homo sapiens) (UniProt Q8N4C8); details: at 0.1 µM
# Chain of Misshapen-like kinase 1 (Homo sapiens) (Q8N4C8 whole entry, looked up): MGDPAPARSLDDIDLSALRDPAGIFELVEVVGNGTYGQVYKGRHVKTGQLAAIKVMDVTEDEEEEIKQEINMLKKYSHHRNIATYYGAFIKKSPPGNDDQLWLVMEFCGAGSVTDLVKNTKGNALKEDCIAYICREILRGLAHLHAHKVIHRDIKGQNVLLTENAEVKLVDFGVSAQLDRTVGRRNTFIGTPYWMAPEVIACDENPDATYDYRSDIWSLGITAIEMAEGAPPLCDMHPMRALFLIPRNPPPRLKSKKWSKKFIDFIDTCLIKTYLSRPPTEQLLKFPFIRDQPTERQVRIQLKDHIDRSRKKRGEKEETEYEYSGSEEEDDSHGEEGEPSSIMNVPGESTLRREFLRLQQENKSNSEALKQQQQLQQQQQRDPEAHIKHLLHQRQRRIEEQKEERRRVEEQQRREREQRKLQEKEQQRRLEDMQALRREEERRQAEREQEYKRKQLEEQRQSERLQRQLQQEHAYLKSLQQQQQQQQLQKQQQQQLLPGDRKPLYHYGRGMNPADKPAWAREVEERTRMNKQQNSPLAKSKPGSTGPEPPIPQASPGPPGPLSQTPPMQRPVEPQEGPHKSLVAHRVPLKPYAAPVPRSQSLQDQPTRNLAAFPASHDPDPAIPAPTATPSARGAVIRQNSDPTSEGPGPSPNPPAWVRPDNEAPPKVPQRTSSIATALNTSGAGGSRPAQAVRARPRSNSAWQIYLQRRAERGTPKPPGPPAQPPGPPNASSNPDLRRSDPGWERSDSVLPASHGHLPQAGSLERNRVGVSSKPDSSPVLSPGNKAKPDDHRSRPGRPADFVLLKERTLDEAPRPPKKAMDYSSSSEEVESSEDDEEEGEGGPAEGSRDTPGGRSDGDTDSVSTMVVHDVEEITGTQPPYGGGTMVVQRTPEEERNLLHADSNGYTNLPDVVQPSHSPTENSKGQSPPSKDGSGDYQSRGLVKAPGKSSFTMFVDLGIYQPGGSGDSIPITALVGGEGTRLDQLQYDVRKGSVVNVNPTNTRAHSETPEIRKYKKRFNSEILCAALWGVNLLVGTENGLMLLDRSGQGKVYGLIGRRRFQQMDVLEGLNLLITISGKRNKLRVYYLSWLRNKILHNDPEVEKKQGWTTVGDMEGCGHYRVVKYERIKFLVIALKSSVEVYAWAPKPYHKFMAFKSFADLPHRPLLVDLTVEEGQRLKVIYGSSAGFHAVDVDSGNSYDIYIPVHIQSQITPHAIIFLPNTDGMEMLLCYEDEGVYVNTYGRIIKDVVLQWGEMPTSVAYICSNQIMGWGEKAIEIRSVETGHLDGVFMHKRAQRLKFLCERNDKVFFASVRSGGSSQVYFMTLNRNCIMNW
# [15] = target: Misshapen-like kinase 1 (Homo sapiens) (UniProt Q8N4C8); details: at 1 µM
# [16] = target: T4, Serine/threonine-protein kinase 4 (Homo sapiens) (UniProt Q13043); details: at 0.1 µM
# T4 sequence (whole entry): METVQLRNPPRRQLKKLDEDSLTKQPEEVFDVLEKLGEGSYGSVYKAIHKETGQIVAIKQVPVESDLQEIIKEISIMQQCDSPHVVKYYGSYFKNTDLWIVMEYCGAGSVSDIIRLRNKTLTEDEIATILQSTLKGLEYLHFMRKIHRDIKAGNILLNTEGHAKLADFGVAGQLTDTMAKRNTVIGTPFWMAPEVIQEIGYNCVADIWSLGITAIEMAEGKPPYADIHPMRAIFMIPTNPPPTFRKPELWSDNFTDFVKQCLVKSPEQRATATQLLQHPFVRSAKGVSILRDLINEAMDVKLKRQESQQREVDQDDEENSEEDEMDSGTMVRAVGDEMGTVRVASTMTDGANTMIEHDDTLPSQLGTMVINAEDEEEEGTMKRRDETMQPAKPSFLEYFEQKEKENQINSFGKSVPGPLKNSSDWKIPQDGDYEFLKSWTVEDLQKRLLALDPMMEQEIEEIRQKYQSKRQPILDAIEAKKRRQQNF
# [17] = target: T4, Serine/threonine-protein kinase 4 (Homo sapiens); details: at 1 µM
# [18] = target: T5, Serine/threonine-protein kinase 3 (Homo sapiens) (UniProt Q13188); details: at 0.1 µM
# T5 sequence (whole entry): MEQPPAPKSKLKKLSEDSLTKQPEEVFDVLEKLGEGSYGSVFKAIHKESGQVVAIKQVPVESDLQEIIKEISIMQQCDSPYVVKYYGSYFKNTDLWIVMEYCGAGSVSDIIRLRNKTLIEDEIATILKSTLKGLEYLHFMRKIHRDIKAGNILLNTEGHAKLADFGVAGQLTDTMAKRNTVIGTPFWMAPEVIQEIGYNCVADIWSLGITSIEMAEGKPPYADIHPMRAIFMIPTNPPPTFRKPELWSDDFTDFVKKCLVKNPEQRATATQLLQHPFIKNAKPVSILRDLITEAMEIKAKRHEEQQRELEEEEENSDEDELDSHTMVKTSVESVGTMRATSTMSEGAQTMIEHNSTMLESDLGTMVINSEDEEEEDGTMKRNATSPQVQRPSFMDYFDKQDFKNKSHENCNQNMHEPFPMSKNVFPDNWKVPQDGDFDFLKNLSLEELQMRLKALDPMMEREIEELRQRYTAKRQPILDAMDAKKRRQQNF
# [19] = target: T5, Serine/threonine-protein kinase 3 (Homo sapiens); details: at 1 µM
# [20] = target: Serine/threonine-protein kinase 26 (Homo sapiens) (UniProt Q9P289); details: at 0.1 µM
# Chain of Serine/threonine-protein kinase 26 (Homo sapiens) (Q9P289 2-416 limits assumed): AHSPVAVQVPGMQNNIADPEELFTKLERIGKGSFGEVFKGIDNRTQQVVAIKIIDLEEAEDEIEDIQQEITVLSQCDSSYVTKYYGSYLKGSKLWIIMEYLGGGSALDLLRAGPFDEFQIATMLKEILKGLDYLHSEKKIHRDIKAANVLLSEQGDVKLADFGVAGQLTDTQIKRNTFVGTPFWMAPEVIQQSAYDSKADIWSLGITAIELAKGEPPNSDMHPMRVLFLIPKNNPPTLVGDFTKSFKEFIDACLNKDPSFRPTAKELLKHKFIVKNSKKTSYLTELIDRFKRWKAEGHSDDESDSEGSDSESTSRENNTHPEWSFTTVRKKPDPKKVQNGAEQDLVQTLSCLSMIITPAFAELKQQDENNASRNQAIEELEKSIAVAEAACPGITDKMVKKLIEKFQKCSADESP
structure (smiles),measurement,setting,value
COC(=O)Nc1nc2ccc(S(=O)(=O)c3ccc(NC(=O)Nc4cc(C(F)(F)F)ccc4F)cc3)cc2[nH]1,inhibition,[1],8.25%
same,inhibition,[2],3.7%
same,inhibition,[3],7.15%
same,inhibition,[4],0.87%
same,inhibition,[5],14.1%
same,inhibition,[6],3.49%
same,inhibition,[7],10.6%
same,inhibition,[8],-0.09%
same,inhibition,[9],1.67%
same,inhibition,[10],2.49%
same,inhibition,[11],6.09%
same,inhibition,[12],2.83%
same,inhibition,[13],2.72%
same,inhibition,[14],5.17%
same,inhibition,[15],8.15%
same,inhibition,[16],3.71%
same,inhibition,[17],4.43%
same,inhibition,[18],4%
same,inhibition,[19],3.06%
same,inhibition,[20],0.89%
CCN(CC)S(=O)(=O)c1ccc(OC)c(Nc2ncc(-c3ccccc3)o2)c1,inhibition,[1],13.9%
same,inhibition,[2],1.33%
same,inhibition,[3],4.64%
same,inhibition,[4],2.12%
same,inhibition,[5],-4.34%
same,inhibition,[6],2.55%
same,inhibition,[7],8.37%
same,inhibition,[8],1.18%
same,inhibition,[9],1.77%
same,inhibition,[10],2.08%
same,inhibition,[11],7.43%
same,inhibition,[12],-0.08%
same,inhibition,[13],0.32%
same,inhibition,[14],4.58%
same,inhibition,[15],7.11%
same,inhibition,[16],6.37%
same,inhibition,[17],11%
same,inhibition,[18],7%
same,inhibition,[19],9.26%
same,inhibition,[20],0.95%
CN1CCC(n2cnc(-c3ccc(F)cc3)c2-c2ccnc(Nc3ccccc3)n2)CC1,inhibition,[1],5.7%
same,inhibition,[2],3.55%
same,inhibition,[3],3.9%
same,inhibition,[4],0.71%
same,inhibition,[5],-2.98%
same,inhibition,[6],2.62%
same,inhibition,[7],8.59%
same,inhibition,[8],1.51%
same,inhibition,[9],10.3%
same,inhibition,[10],4.88%
same,inhibition,[11],41.2%
same,inhibition,[12],3.25%
same,inhibition,[13],4.26%
same,inhibition,[14],8.59%
same,inhibition,[15],41.2%
same,inhibition,[16],3.25%
same,inhibition,[17],6.2%
same,inhibition,[18],1.1%
same,inhibition,[19],3.6%
same,inhibition,[20],0.76%
CCn1cc(-c2ccnc3[nH]ccc23)c(-c2cccc(NC(=O)Nc3ccc(OCc4ccccc4)cc3)c2)n1,inhibition,[1],7.41%
same,inhibition,[2],2.62%
same,inhibition,[3],14.1%
same,inhibition,[4],0.13%
same,inhibition,[5],19.5%
same,inhibition,[6],2.56%
same,inhibition,[7],7.07%
same,inhibition,[8],0.73%
same,inhibition,[9],10.4%
same,inhibition,[10],1.57%
same,inhibition,[11],27.8%
same,inhibition,[12],0.08%
same,inhibition,[13],1.59%
same,inhibition,[14],3%
same,inhibition,[15],30.9%
same,inhibition,[16],1.36%
same,inhibition,[17],1.63%
same,inhibition,[18],2.37%
same,inhibition,[19],2.77%
same,inhibition,[20],0.67%
CNC(=O)c1cc(-c2ccc(F)cc2)cc(-c2ccc(S(=O)(=O)N3CCCC3)cc2)c1N,inhibition,[1],0.86%
same,inhibition,[2],2.91%
same,inhibition,[3],3.09%
same,inhibition,[4],-0.67%
same,inhibition,[5],1.97%
same,inhibition,[6],2.49%
same,inhibition,[7],4.92%
same,inhibition,[8],1%
same,inhibition,[9],0.67%
same,inhibition,[10],3.33%
same,inhibition,[11],7.55%
same,inhibition,[12],2.79%
same,inhibition,[13],4.52%
same,inhibition,[14],4.69%
same,inhibition,[15],5.6%
same,inhibition,[16],0.78%
same,inhibition,[17],1.31%
same,inhibition,[18],0.82%
same,inhibition,[19],1.3%
same,inhibition,[20],-0.65%
Nc1nc(-c2ccc(F)cc2)c(-c2ccc3ncccc3n2)s1,inhibition,[1],10.6%
same,inhibition,[2],6.06%
same,inhibition,[3],7.91%
same,inhibition,[4],2.74%
same,inhibition,[5],-0.03%
same,inhibition,[6],5.75%
same,inhibition,[7],10.1%
same,inhibition,[8],2.4%
same,inhibition,[9],3.82%
same,inhibition,[10],17.7%
same,inhibition,[11],61.8%
same,inhibition,[12],6.1%
same,inhibition,[13],4.31%
same,inhibition,[14],13.2%
same,inhibition,[15],47.9%
same,inhibition,[16],6.16%
same,inhibition,[17],6.98%
same,inhibition,[18],7.16%
same,inhibition,[19],5.82%
same,inhibition,[20],0.24%
